Assay results as given in PMC4336329 (PLoS ONE, 2015).
Hit rate of the full screen: of about 310,000 compounds, about 14,000 (4.5%) showed an effect of 50% or more. The effect is printed as a negative number. Many of the other results were omitted from the sample, so strong results are more common in it than they were.

Each compound was assayed against human ether-à-go-go-related gene (hERG) potassium channel (human, UniProt Q12809) (assay: primary screen, population patch clamp on CHO cells stably expressing hERG; higher = less effect of the substance).
Chain of human ether-à-go-go-related gene (hERG) potassium channel (Q12809 whole entry, looked up): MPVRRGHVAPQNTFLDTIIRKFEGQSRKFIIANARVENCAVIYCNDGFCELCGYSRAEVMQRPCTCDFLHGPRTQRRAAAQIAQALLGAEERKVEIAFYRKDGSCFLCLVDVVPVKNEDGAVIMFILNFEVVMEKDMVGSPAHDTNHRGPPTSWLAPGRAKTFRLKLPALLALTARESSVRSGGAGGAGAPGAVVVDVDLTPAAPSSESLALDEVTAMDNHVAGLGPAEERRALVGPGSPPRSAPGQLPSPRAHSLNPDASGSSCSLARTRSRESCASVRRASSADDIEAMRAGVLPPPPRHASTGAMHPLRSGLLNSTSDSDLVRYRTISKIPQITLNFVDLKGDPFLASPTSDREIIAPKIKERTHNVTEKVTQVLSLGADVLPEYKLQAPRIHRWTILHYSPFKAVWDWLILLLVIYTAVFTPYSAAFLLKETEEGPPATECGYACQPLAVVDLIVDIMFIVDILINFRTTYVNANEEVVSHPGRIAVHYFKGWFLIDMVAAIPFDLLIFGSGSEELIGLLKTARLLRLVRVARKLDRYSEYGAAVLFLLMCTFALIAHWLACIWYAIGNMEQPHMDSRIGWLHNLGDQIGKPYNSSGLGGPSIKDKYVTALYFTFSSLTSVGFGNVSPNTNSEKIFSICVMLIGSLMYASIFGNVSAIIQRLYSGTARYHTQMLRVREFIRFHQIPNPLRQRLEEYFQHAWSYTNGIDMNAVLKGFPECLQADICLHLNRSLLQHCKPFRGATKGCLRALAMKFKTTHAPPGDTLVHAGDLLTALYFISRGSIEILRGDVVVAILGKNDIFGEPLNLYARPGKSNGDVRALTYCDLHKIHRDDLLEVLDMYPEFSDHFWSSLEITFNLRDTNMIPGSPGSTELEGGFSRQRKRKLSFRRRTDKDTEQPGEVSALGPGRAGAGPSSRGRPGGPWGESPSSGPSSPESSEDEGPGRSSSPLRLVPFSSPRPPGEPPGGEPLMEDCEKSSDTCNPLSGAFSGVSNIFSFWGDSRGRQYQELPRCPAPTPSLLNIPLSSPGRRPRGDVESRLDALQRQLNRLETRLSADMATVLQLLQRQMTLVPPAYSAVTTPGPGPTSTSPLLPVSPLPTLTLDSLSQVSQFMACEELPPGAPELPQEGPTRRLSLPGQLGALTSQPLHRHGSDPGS
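Note: peak tail current of the secondary pulse compared with the same well before compound.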

Row | Compound | hERG current change (%, negative = inhibition) at 10uM
1 | C[C@H]1CN=C(Nc2ccccc2)N1CCCC1CCCCC1 | -62.2%
2 | CCNC(=O)CC1C(=O)N(c2ccc(C)cc2)C(=O)N1CCC(C)C (centres unmarked) | -2.19%
3 | Cc1nc2scc(-c3ccccc3)c2c(=O)o1 | -12.7%
4 | O=C(c1cc(COc2ccc(F)cc2Cl)on1)N(CCO)Cc1cccs1 | -31.6%
5 | CS(=O)(=O)c1cccc(-c2nnc(NC(=O)CCS(=O)(=O)c3ccccc3)o2)c1 | 3.82%
6 | CC(C)Cc1nnc(NC(=O)CN2C(=O)NC3(CCCC3)C2=O)s1 | -9.22%
7 | CC(=O)c1c(C)oc2c1cc(NS(=O)(=O)c1ccc(C(=O)O)cc1)c1ccccc12 | 14.3%
8 | Cc1cc(C)cc(N(CC(=O)N/N=C/c2ccncc2)S(=O)(=O)c2ccccc2)c1 | -76.9%
9 | O=C(NCc1ccco1)c1cccc(Nc2nc3ccc(Br)cc3[nH]2)c1 | -11.2%
10 | CC(C(=O)Nc1ccc(Br)cc1C(=O)c1ccccc1)N1CCOCC1 (centres unmarked) | -58.6%
11 | COc1ccc(S(=O)(=O)N2CCCCCC2)cc1C(=O)N(C)Cc1ccccc1F | -53.2%
12 | N#CCC(=O)N1CCn2c1nc1ccccc12 | 17.2%
13 | Cc1ccc2[nH]c(=O)c(CN(CC3COCCO3)C(=O)Nc3ccccc3C)cc2c1 (centres unmarked) | 3.87%
14 | CCCn1c2ccc(F)cc2c2nnc(NN)nc21 | -1.94%
15 | COC(C(=O)N/N=C(\C)c1ccc(C(C)(C)C)cc1)c1ccccc1 (centres unmarked) | 13.1%
16 | COc1ccccc1Oc1ccccc1C(=O)O | 0.941%
17 | COc1cccc2c1Oc1ncccc1N(C(=O)CCC(=O)NCc1cccc(C)c1)C2 | -23.5%
18 | Cc1ccc(-c2nc(CN(C)Cc3ccc4nccnc4c3)c(C)o2)s1 | -10.3%
19 | O=C1CC(NCc2ccc3c(c2)OCO3)C(=O)N1Cc1ccc2c(c1)OCO2 (centres unmarked) | -4.06%
20 | Cc1cc(C)cc(N(CC(=O)N2CCC(C)CC2)S(C)(=O)=O)c1 | -38.6%
21 | O=C1CC(N2CCN(C3CC(=O)N(CCc4ccccc4)C3=O)CC2)C(=O)N1CCc1ccccc1 (centres unmarked) | -6.78%
22 | COc1ccc(CCN2C(=O)CC(N3CCN(C/C=C/c4ccccc4)CC3)C2=O)cc1OC (centres unmarked) | -43.9%

Row | Compound | hERG current change (%, negative = inhibition) at 10uM
23 | CN(C)CCCN(C(=O)COc1ccccc1)c1nc2ccc(F)cc2s1.Cl | -68%
24 | Cc1ccc(NC(=O)NCC2CCN(Cc3cccc(Cl)c3)CC2)c(Cl)c1 | -59.8%
25 | CCc1ccc2c(c1)C(c1cccs1)=NNC(c1cccnc1)=N2 | -48.6%
26 | c1cnc2ccc(-c3ccc4ncccc4c3)cc2c1 | -5.61%
27 | CSCCC(NC(=O)c1ccc(Cl)cc1Cl)C(=O)NNC(=O)c1ccncc1 (centres unmarked) | -6.73%
28 | Cc1sc2nc(C(C)C)nc(SCC(=O)N3CCN(C(=O)c4ccco4)CC3)c2c1C | -72.3%
29 | CN(C)S(=O)(=O)c1ccc(NC(=O)CN2CCN(c3ccccn3)CC2)cc1 | 13.9%
30 | COc1ccc(CNC(=O)Cn2ncn3cccc3c2=O)cc1 | 3.12%
31 | Cc1cccc(CN2CCOCCS2(=O)=O)c1 | 10.2%
32 | COc1ccc(N2C(=O)C3C4C=CC(CC4)C3C2=O)c([N+](=O)[O-])c1 (centres unmarked) | -5.27%
33 | COc1ccc(N2CCN(C(=O)COc3ccccc3)CC2)cc1 | -20.6%
34 | COc1ccc(C(NC(=O)CNC(C)=O)C(=O)Nc2ccc(C(C)C)cc2)cc1 (centres unmarked) | -5.76%
35 | NC(=O)CC(NC(=O)c1cccc(Br)c1)c1ccc(N2CCN(c3ccc(F)cc3)CC2)c([N+](=O)[O-])c1 (centres unmarked) | -2.08%
36 | COc1cccc(C(=O)Oc2ccc3ccc(=O)oc3c2)c1 | 42.3%
37 | Cc1csc(SCC(=O)Nc2nc(-c3ccccc3)cs2)n1 | -8.35%
38 | Cc1oc(-c2ccc(Cl)cc2)nc1CN1CCCC(C(=O)NC2CC2)C1 (centres unmarked) | -81.3%
39 | Cc1ccc(NC(=O)c2ccc(NCCCN3CCC(C)CC3)c([N+](=O)[O-])c2)cc1F.Cl | -8.31%
40 | COc1cc(OC)c(CN2CCC(Cc3ccccc3)CC2)cc1Br | -70.9%
41 | CCCn1c(NC(=O)c2cccc(C)c2C)nc2ccccc21 | -26.7%
42 | CCCc1ccc(OCC(O)CN2CCc3ccccc3C2)cc1.Cl (centres unmarked) | -71.5%
43 | Cc1cc(=O)n2c3ccccc3n(CC(O)CN3CCN(Cc4ccccc4)CC3)c2c1C#N (centres unmarked) | -62.8%
44 | O=C(NCCc1ccccn1)c1ccc(OC(F)F)cc1 | -24.7%
